Compound activity (PubChem BioAssay)
Shown are actives, neighbours in structure and some others; about 7.1% of the full set was active somewhere.
ELG1 genotox – inducers of genotoxicity in HEK293T ELG1-luciferase cells | 330,000 compounds, 1.3% hits | Potency, µM (series often up to 46 µM), most hits filed as activators | HEK293T ELG1-luciferase reporter, luminescence, 16 h; note: nearly all actives have a fitted effect of over 60% in size
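Genotoxicity was scored as increased ELG1-luciferase reporter signal, measured by ONE-Glo luminescence (30 min, room temperature). Compound or vehicle exposure of the HEK293T reporter cells lasted 16 hr at 37°C.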
SW480 rereplic – inducers of DNA re-replication in SW480 colon cancer cells | 340,000 compounds, 1.8% hits | SW480 DNA re-replication, Hoechst DNA content imaging, 48 h | Potency, µM (series often up to 46.1 µM), actives largely listed as activators; note: nearly all actives have a fitted effect of over 55% in size
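Per well, 250 cells were exposed to pinned compound for 48 hr. Nuclear DNA was visualised with Hoechst (40 min, 37 C) and total object intensity recorded by fluorescence scanning.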
ELG1 DNA repair – ELG1-dependent DNA repair inhibition; HEK293T ELG1-luciferase reporter, luminescence, 16 h; DNA damage induced by 5-fluorouridine; Potency, µM (titrated, usually from 46.1 µM), hits mostly inhibitors; 330,000 compounds, 2.3% hits; note: nearly all actives have a fitted effect of over 55% in size
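HEK293T cells expressing luciferase-tagged ELG1 (2,000/well) received 5-Fluorouridine plus compound or DMSO for 16 hr at 37 °C. Luciferase was read by ONE-Glo luminescence after 30 min at room temperature.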
MCF10A rereplic – DNA re-replication induction in MCF 10a cells | MCF 10A DNA re-replication, Hoechst nuclear intensity, 48 h | Potency, µM (top dose mostly 46.1 µM), usual class: activators | 350,000 compounds, 2.9% hits | AID 624296; note: nearly all actives have a fitted effect of over 50% in size
p53 reactivator – restores transcriptional activity of mutant p53. H1299 p53-A138V BP100-luciferase reporter, luminescence, 24 h. Potency, µM (top dose mostly 92.2 µM), hits mostly activators. 320,000 compounds, 0.063% hits; note: nearly all actives have a fitted effect of over 45% in size
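p53-null H1299 cells stably carrying temperature-sensitive p53-A138V and a BP100-luciferase reporter were pinned with compounds (4-point, 1:5 series) and held 24 hrs at 37 deg C. Luminescence was read 10 min after detection reagent.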
AT treatment – potential ataxia-telangiectasia treatments restoring KAP-1 phosphorylation; F2112 A-T fibroblasts, KAP-1 phosphorylation AlphaLISA; neocarzinostatin DNA damage 30 min before lysis; Potency, µM (doses to about 57.5 µM), most hits filed as activators; 320,000 compounds, 0.19% hits; note: nearly all actives have a fitted effect of over 45% in size
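hTERT-immortalized A-T patient fibroblasts (F2112), 500 cells/well in OPTI-MEM, 1% FBS, got compounds for 60 min, then NCS for 30 min at 37C. Lysates were then assayed for phospho-KAP-1 by AlphaLISA (anti-pKAP1 donor, anti-KAP1 acceptor beads), 6 hr at 25C.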
Large screens that a line does not name were inactive. Calls come from the whole dose curve; as a rule, active = well fitted curve in the direction sought with a large enough effect; inconclusive = small, poorly fitted or top-dose-only effect, or another doubt; inactive = no such curve, though single readings can be large; an effect the other way counts as inactive or inconclusive.

COc1ccc(-c2cc3nc(-c4ccccc4)cc(N4CCC(O)CC4)n3n2)cc1	ELG1 DNA repair 16.4µM
Cn1c(=O)n(CC(=O)NCC2CCCO2)c(=O)c2c3c(sc21)CCCC3 (stereo unspecified)	SW480 rereplic inconclusive
COc1ccccc1CNC(=O)COC(=O)C1CCN(S(=O)(=O)c2c(Cl)cccc2Cl)CC1	SW480 rereplic inconclusive (no result: ELG1 genotox, ELG1 DNA repair, p53 reactivator, AT treatment)
Cc1cccc(-n2c(SCC(=O)N3CC(=O)Nc4ccccc43)nc3ccccc3c2=O)c1C	SW480 rereplic inconclusive, ELG1 DNA repair 21µM, MCF10A rereplic inconclusive
Cc1ccc(-c2csc(NC(=O)c3ccc(-c4ccccc4)cc3)n2)o1	ELG1 genotox 18µM, MCF10A rereplic inconclusive
C[C@@H]1CN([C@H](C)CO)C(=O)c2cc(NC(=O)Cc3cn(C)c4ccccc34)ccc2O[C@H]1CN(C)S(=O)(=O)c1ccc(F)cc1	SW480 rereplic inconclusive, ELG1 DNA repair inconclusive, MCF10A rereplic inconclusive
Cc1ccc(S(=O)(=O)Oc2ccc(/C=C(/NC(=O)c3ccccc3)C(=O)O)cc2)cc1	none
CCc1cc(=O)oc2cc(C)c(CN3CCCC(C)C3)c(O)c12 (stereo unspecified)	MCF10A rereplic 23µM
O=C(NC1CC1)c1ccc(-c2nc3ccccc3s2)s1	ELG1 genotox 0.26µM, ELG1 DNA repair inconclusive
O=C(Nc1cccnc1)c1ccc(Cl)c(S(=O)(=O)N2CCOCC2)c1	ELG1 DNA repair inconclusive
Fc1ccc(-n2nnc(-c3nccs3)n2)cc1	ELG1 genotox 3.7µM, ELG1 DNA repair inconclusive
CCn1c(=N)n(CC(=O)c2ccc(Cl)c(Cl)c2)c2ccccc21	SW480 rereplic inconclusive, ELG1 DNA repair inconclusive, MCF10A rereplic 25.9µM, AT treatment 28.2µM
Cc1ccc(NC(=O)COC(=O)c2nn(-c3ccc(Cl)cc3)cc2O)cc1	ELG1 DNA repair inconclusive, MCF10A rereplic inconclusive, p53 reactivator inconclusive
O=C(OCC(=O)c1ccc(Cl)cc1Cl)c1cnccn1	none
COCC(=O)N1CCC(Oc2ccc(C(=O)N3CCN(C)C[C@@H]3C(C)C)cc2)CC1	none (no result: p53 reactivator)
C=CCNC(=O)/C(C#N)=C/c1ccccc1[N+](=O)[O-]	SW480 rereplic inconclusive
CSc1ccccc1C(=O)Nc1ccc2c(c1)CCC2	ELG1 genotox inconclusive, ELG1 DNA repair inconclusive, p53 reactivator inconclusive
Cc1ccc(N2CN=C(c3ccccc3)NC2=S)cc1	ELG1 genotox 14.6µM, ELG1 DNA repair inconclusive
COc1ccc(-n2cnnc2SCC(=O)Nc2cc(C(C)(C)C)nn2-c2ccccc2)cc1	ELG1 DNA repair 20.6µM
CCCCn1c(=N)n(CC(=O)c2ccc([N+](=O)[O-])cc2)c2ccccc21	ELG1 genotox inconclusive (no result: SW480 rereplic, MCF10A rereplic)
CN(CC(=O)Nc1ccccc1Cl)C(=O)c1cccc(S(=O)(=O)N2CCN(c3ccc(F)cc3)CC2)c1	ELG1 genotox 1.83µM, ELG1 DNA repair inconclusive, p53 reactivator inconclusive
O=[N+]([O-])c1cc(F)c2cccnc2c1O	SW480 rereplic inconclusive, ELG1 DNA repair 21µM, MCF10A rereplic inconclusive
CC1(C)CC(=O)C/C(=N/NC(=O)COc2ccc3ccccc3c2Br)C1	MCF10A rereplic inconclusive
Cc1ccccc1C(=O)N1CCC(C(=O)Nc2ccc(S(=O)(=O)N3CCCCC3)cc2)CC1	SW480 rereplic inconclusive, ELG1 DNA repair 15µM
CSc1nsc(SCC(=O)Nc2ccccc2C(=O)O)n1	none
CCC(=O)Nc1ccc(NC(=O)CSc2nnc(-c3ccco3)n2CC)cc1	none
Cc1noc(C)c1COC(=O)c1cccc(S(=O)(=O)N2c3ccccc3CC2C)c1 (stereo unspecified)	SW480 rereplic inconclusive, ELG1 DNA repair 18µM, MCF10A rereplic inconclusive
N=c1c(C(=O)NC2CCCC2)cc2c(=O)n3ccccc3nc2n1C1CCCC1	SW480 rereplic 16µM
CN1CCN(CC(O)COc2ccc(C34CC5CC(CC(C5)C3)C4)cc2)CC1 (stereo unspecified)	ELG1 genotox inconclusive, SW480 rereplic inconclusive, MCF10A rereplic 14.6µM
O=C(c1ccccc1)c1coc(-c2ccccc2)c1	none (no result: ELG1 genotox, ELG1 DNA repair, p53 reactivator, AT treatment)
COc1ccc(NC(=O)COC(=O)c2ccc(OC)c(S(=O)(=O)N3CCCC3)c2)cc1OC	ELG1 DNA repair inconclusive
COCCC(=O)N1CCC(Oc2ccc(C(=O)N3CCCCC3COC)cc2)CC1 (stereo unspecified)	SW480 rereplic inconclusive
O=C(/C=C/c1ccccc1)Nc1ccc(Br)cn1	ELG1 genotox inconclusive, SW480 rereplic 5.8µM, ELG1 DNA repair inconclusive, MCF10A rereplic 2.1µM
COc1ccc(-c2c[n+]3c(n2-c2ccc(C)cc2)CCCCC3)cc1	ELG1 DNA repair 0.92µM
NCc1ccccc1CS(=O)(=O)N1CCOCC1	none
CC1CN(c2ncnc3c2cnn3-c2ccc(Cl)cc2)CC(C)O1 (stereo unspecified)	ELG1 genotox 2.1µM, ELG1 DNA repair inconclusive, p53 reactivator inconclusive
COc1ccc(OC)c(-c2csc(NC(=O)c3ccc(F)cc3)n2)c1	SW480 rereplic inconclusive, ELG1 DNA repair inconclusive, MCF10A rereplic 6.51µM
Cc1ccc(C(=O)NCCCc2ccccc2)c(C)c1	ELG1 genotox 16.4µM, ELG1 DNA repair inconclusive
N#CC(=C(c1ccccc1)c1ccccc1)c1ccccc1	none (no result: ELG1 genotox, ELG1 DNA repair, p53 reactivator, AT treatment)
O=C(NCc1ccccn1)c1cccc(NS(=O)(=O)c2ccc(Br)cc2)c1	none
Cc1ccc(C)c(NC(=O)CN(C)C(=O)CN2C(=O)C3CCCCC3C2=O)c1 (stereo unspecified)	none
CCOC(=O)C1(Cc2ccccc2)C(=O)N(CCCN(C)C)c2ccccc21 (stereo unspecified)	none (no result: ELG1 genotox, ELG1 DNA repair, p53 reactivator, AT treatment)
COCC(C)NC(=S)NCCc1ccc(Cl)cc1Cl (stereo unspecified)	SW480 rereplic inconclusive, MCF10A rereplic inconclusive
Cc1ccc(-c2nn3c(C)nnc3s2)cc1NC(=O)CSc1ccc(Cl)cc1	ELG1 DNA repair 21µM
Cc1ccc(NC(=O)c2sc3nc4c(c(-c5ccco5)c3c2N)CCC4)cc1	MCF10A rereplic 1.78µM (no result: AT treatment)
Cc1nn(Cc2c(Cl)cccc2Cl)c(Cl)c1/C=C/C(=O)OCC(=O)NCC(F)(F)F	none
Cn1ccc2cc(-c3csc(N4CCC(C(N)=O)CC4)n3)ccc21	none
CCOc1ccc(-n2c(=O)[nH]cc(C(=O)Nc3ccc(OC)c(OC)c3)c2=O)cc1	none
CCOc1ccc(C(C)=O)cc1COc1ccc(-c2nnco2)cc1	ELG1 DNA repair 7.3µM
Cc1ccc(C(=O)Nc2cccc(C(=O)N/N=C/c3ccccc3F)c2)cc1	ELG1 genotox inconclusive, SW480 rereplic inconclusive, ELG1 DNA repair inconclusive
Cc1ccc(S(=O)(=O)c2c(N)n(Cc3ccco3)c3nc4ccccc4nc23)cc1C	SW480 rereplic inconclusive, MCF10A rereplic 15µM
